Measurements reported in PubChem BioAssay AID1159580 (chemical genetic matrix, 2015).
Several values for one entry are separate records, joined by “and”; a condition that tells them apart may be missing. Identical values can stand only once. Screen size: about 5,500 compounds; about 2,000 (36%) were called active. Not shown: some 18% with an inconclusive outcome. Rule as the data show it: active = normalized growth mostly below about 0.91 (no sharp cut-off); inconclusive = no clear call, values can overlap the other calls; inactive = mostly above about 0.92. The list shows a part of the results.

Assay: chemical genetic growth profiling, strain panel (AID 1159580);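 also: tested at 20 µM; growth read once vehicle control cultures reached saturation at 30 °C; 1 = growth at the plate median or of vehicle wells; lower values mean less growth of the strain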
Conditions: growth OD

Measured: normalized growth

CC(CN(C)C)CN1c2ccccc2CCc2ccccc21 (stereo not given)
inactive: S. cerevisiae deletion strains, locus YJR066W, strain TOR1, hits give low values 0.94 | S. cerevisiae deletion strains, locus YKL009W, strain mrt4, hits give low values 1 | S. cerevisiae deletion strains, locus YKL068W, hits give low values 1.01 | S. cerevisiae deletion strains, locus YKL085W, strain MDH1 (second series), hits give low values 1.02 | S. cerevisiae deletion strains, locus YKL085W, strain MDH1, hits give low values 1.02 | S. cerevisiae deletion strains, locus YKL160W, strain elf1, hits give low values 0.978 | S. cerevisiae deletion strains, locus YKL190W, strain CNB1, hits give low values 1.02 | S. cerevisiae deletion strains, locus YKR001C, strain vps1, hits give low values 1.02 | S. cerevisiae deletion strains, locus YKR026C, strain gcn3, hits give low values 0.991 | S. cerevisiae deletion strains, locus YKR091W, strain srl3, hits give low values 0.977 | S. cerevisiae deletion strains, locus YLL001W, strain dnm1, hits give low values 0.989 | S. cerevisiae deletion strains, locus YLL026W, hits give low values 0.979 | S. cerevisiae deletion strains, locus YLL041C, strain sdh2, hits give low values 0.965 | S. cerevisiae deletion strains, locus YLR027C, strain aat2, hits give low values 0.974 | S. cerevisiae deletion strains, locus YLR039C, strain RIC1, hits give low values 1.13 | S. cerevisiae deletion strains, locus YLR058C, strain SHM2, hits give low values 1.01 | S. cerevisiae deletion strains, locus YLR102C, strain apc9, hits give low values 1.02 | S. cerevisiae deletion strains, locus YLR113W, strain HOG1, hits give low values 0.994 | S. cerevisiae deletion strains, locus YLR221C, strain rsa3, hits give low values 0.982 | S. cerevisiae deletion strains, locus YLR258W, strain gsy2, hits give low values 0.984 | S. cerevisiae deletion strains, locus YLR262C, strain YPT6 (second series), hits give low values 1.01 | S. cerevisiae deletion strains, locus YLR262C, strain YPT6, hits give low values 1.12 | S. cerevisiae deletion strains, locus YLR268W, strain sec22, hits give low values 1.02 | S. cerevisiae deletion strains, locus YLR320W, strain mms22, hits give low values 0.947 | S. cerevisiae deletion strains, locus YLR330W, strain CHS5, hits give low values 1.01 | S. cerevisiae deletion strains, locus YLR342W, strain FKS1 (second series), hits give low values 1.04 | S. cerevisiae deletion strains, locus YLR342W, strain FKS1, hits give low values 0.976 | S. cerevisiae deletion strains, locus YLR357W, strain rsc2, hits give low values 0.967 | S. cerevisiae deletion strains, locus YLR370C, strain arc18, hits give low values 0.977 | S. cerevisiae deletion strains, locus YLR371W, strain rom2, hits give low values 1.01 | S. cerevisiae deletion strains, locus YLR384C, strain iki3, hits give low values 0.979 | S. cerevisiae deletion strains, locus YLR418C, strain cdc73, hits give low values 1.02 | S. cerevisiae deletion strains, locus YML016C, strain PPZ1, hits give low values 1.01 | S. cerevisiae deletion strains, locus YML032C, strain rad52, hits give low values 1.01 | S. cerevisiae deletion strains, locus YML120C, strain ndi1, hits give low values 0.971 | S. cerevisiae deletion strains, locus YML124C, strain tub3, hits give low values 1.02 | S. cerevisiae deletion strains, locus YMR058W, strain fet3, hits give low values 0.971 | S. cerevisiae deletion strains, locus YMR078C, strain ctf18, hits give low values 1.01 | S. cerevisiae deletion strains, locus YMR125W, strain sto1, hits give low values 0.973 | S. cerevisiae deletion strains, locus YMR129W, hits give low values 0.981 | S. cerevisiae deletion strains, locus YMR205C, strain PFK2, hits give low values 0.97 | S. cerevisiae deletion strains, locus YMR223W, strain ubp8, hits give low values 1.02 | S. cerevisiae deletion strains, locus YMR231W, strain pep5, hits give low values 0.984 | S. cerevisiae deletion strains, locus YMR263W, strain SAP30, hits give low values 1 | S. cerevisiae deletion strains, locus YMR307W, strain GAS1, hits give low values 1.05 and 1 | S. cerevisiae deletion strains, locus YNL067W, strain RPL9B, hits give low values 1.01 | S. cerevisiae deletion strains, locus YNL071W, strain lat1, hits give low values 0.963 | S. cerevisiae deletion strains, locus YNL128W, strain TEP1, hits give low values 1.03 and 1.02 | S. cerevisiae deletion strains, locus YNL175C, strain NOP13, hits give low values 1.01 | S. cerevisiae deletion strains, locus YNL183C, strain NPR1, hits give low values 0.936 | S. cerevisiae deletion strains, locus YNL197C, strain WHI3, hits give low values 1.02 | S. cerevisiae deletion strains, locus YNL209W, strain ssb2, hits give low values 0.98 | S. cerevisiae deletion strains, locus YNL224C, strain SQS1, hits give low values 1.01 | S. cerevisiae deletion strains, locus YNL233W, strain BNI4, hits give low values 0.998 | S. cerevisiae deletion strains, locus YNL248C, strain rpa49, hits give low values 0.988 | S. cerevisiae deletion strains, locus YNL250W, strain rad50, hits give low values 1.03 | S. cerevisiae deletion strains, locus YNL271C, strain bni1, hits give low values 1.02 | S. cerevisiae deletion strains, locus YNL298W, strain CLA4, hits give low values 1.02 | S. cerevisiae deletion strains, locus YNL307C, strain MCK1, hits give low values 1.03 | S. cerevisiae deletion strains, locus YNL322C, strain KRE1 (second series), hits give low values 0.966 | S. cerevisiae deletion strains, locus YNL322C, strain KRE1, hits give low values 1.01 | S. cerevisiae deletion strains, locus YNR049C, strain mso1, hits give low values 0.977 | S. cerevisiae deletion strains, locus YNR052C, strain pop2, hits give low values 1.02 | S. cerevisiae deletion strains, locus YOL006C, strain TOP1, hits give low values 0.976 | S. cerevisiae deletion strains, locus YOL012C, strain htz1 1.63 | S. cerevisiae deletion strains, locus YOL147C, strain pex11, hits give low values 1.02 | S. cerevisiae deletion strains, locus YOR001W, strain rrp6, hits give low values 0.979 | S. cerevisiae deletion strains, locus YOR061W, strain CKA2, hits give low values 1.01 | S. cerevisiae deletion strains, locus YOR069W, strain VPS5, hits give low values 1.01 | S. cerevisiae deletion strains, locus YOR070C, strain gyp1, hits give low values 1.01 | S. cerevisiae deletion strains, locus YOR080W, strain dia2, hits give low values 0.971 | S. cerevisiae deletion strains, locus YOR083W, strain WHI5 (second series), hits give low values 1.05 | S. cerevisiae deletion strains, locus YOR083W, strain WHI5, hits give low values 0.976 | S. cerevisiae deletion strains, locus YOR106W, strain vam3, hits give low values 0.939 | S. cerevisiae deletion strains, locus YOR136W, strain idh2, hits give low values 1.02 | S. cerevisiae deletion strains, locus YOR144C, strain elg1, hits give low values 1.02 | S. cerevisiae deletion strains, locus YOR184W, strain ser1, hits give low values 1.04 | S. cerevisiae deletion strains, locus YOR231W, strain MKK1, hits give low values 0.983 | S. cerevisiae deletion strains, locus YOR265W, strain rbl2, hits give low values 0.97 | S. cerevisiae deletion strains, locus YOR270C, strain vph1, hits give low values 0.897 | S. cerevisiae deletion strains, locus YOR290C, strain snf2, hits give low values 0.927 | S. cerevisiae deletion strains, locus YOR316C, strain cot1, hits give low values 1.02 | S. cerevisiae deletion strains, locus YPL051W, strain arl3, hits give low values 0.972 | S. cerevisiae deletion strains, locus YPL055C, strain LGE1, hits give low values 1.01 | S. cerevisiae deletion strains, locus YPL078C, strain atp4, hits give low values 0.961 | S. cerevisiae deletion strains, locus YPL106C, strain sse1, hits give low values 0.956 | S. cerevisiae deletion strains, locus YPL240C, strain hsp82, hits give low values 0.978 | S. cerevisiae deletion strains, locus YPL241C, strain CIN2, hits give low values 1.01 and 1 | S. cerevisiae deletion strains, locus YPL256C, strain CLN2, hits give low values 0.981 | S. cerevisiae deletion strains, locus YPR119W, strain clb2, hits give low values 1.02 | S. cerevisiae deletion strains, locus YPR141C, strain kar3, hits give low values 1.01 | S. cerevisiae deletion strains, locus YPR163C, strain tif3, hits give low values 1.02 | S. cerevisiae deletion strains, locus YPR167C, strain met16, hits give low values 1.02 | S. cerevisiae deletion strains, strain wtn01, hits give low values 1.02 | S. cerevisiae strains, strain wild type, hits give low values 1
